Measured values as given in PubChem BioAssay (NCI).
The panel holds about 79,000 compounds, 15% with a hit somewhere; the sample as a whole holds those more often. The source made the active and inactive calls. Rule as the data show it: active = growth inhibition above about 70%; inactive = the rest.

Columns and labels:
[1] = NCI Yeast Anticancer Drug Screen. Data for the rad50 strain (AID 155);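 also: 0% = growth of vehicle-only cultures of the same strain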; details: S. cerevisiae rad50 strain growth inhibition, active compounds read high
Method in brief: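 DNA repair mutant yeast, compound exposure, growth read-out; inhibition is taken relative to vehicle.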

[2] = NCI Yeast Anticancer Drug Screen. Data for the mec2-1 strain (AID 157); details: S. cerevisiae mec2-1 strain, active compounds read high
Method in brief: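 Strain: mec2-1 (DNA repair/cell cycle alteration). Compound exposure, then growth measured; inhibition expressed relative to vehicle.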

[3] = NCI Yeast Anticancer Drug Screen. Data for the sgs1 mgt1 strain (AID 161);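 also: 0% = growth of cultures given vehicle only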; details: S. cerevisiae sgs1 mgt1 strain, active compounds read high
Method in brief: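 Inhibition of yeast growth, normalised to vehicle-treated controls, is reported for a strain bearing genetic alterations in DNA damage repair.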

[4] = NCI Yeast Anticancer Drug Screen. Data for the cln2 rad14 strain (AID 165);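 also: 0% = growth equal to vehicle treated cultures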; details: S. cerevisiae cln2 rad14 strain, active compounds read high
Method in brief: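 Compounds are applied to the cln2 rad14 yeast strain, and growth is then compared with that of vehicle-treated cultures to give inhibition.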

[5] = NCI Yeast Anticancer Drug Screen. Data for the bub3 strain (AID 167); details: S. cerevisiae bub3 mutant strain, active compounds read high
Method in brief: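 In this screen, a yeast mutant lacking normal mitotic checkpoint function is challenged with compound. Relative growth versus vehicle gives the inhibition value.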

[6] = NCI Yeast Anticancer Drug Screen. Data for the mlh1 rad18 strain (AID 175); details: S. cerevisiae mlh1 rad18 strain growth inhibition, active compounds read high
Method in brief: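 Read-out is yeast growth inhibition, calculated against vehicle-only controls. The compound was applied to a strain engineered with DNA damage repair alterations.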

[7] = at 5.0 µM (retest, dose inferred, filed as 0.5)
[8] = at 50.0 µM (retest, dose inferred, filed as 5.0)

Measured: growth inhibition

Clc1cc[c]([Sn]([O][Sn]([c]2ccc(Cl)cc2)([c]2ccc(Cl)cc2)[c]2ccc(Cl)cc2)([c]2ccc(Cl)cc2)[c]2ccc(Cl)cc2)cc1
active: [1]; [7] 98% | [1]; [8] 95% | [1]; at 50.0 µM 97.5% | [2]; [7] 99% | [2]; [8] 98% | [2]; at 50.0 µM 99.3% | [3]; [7] 99% | [3]; [8] 98% | [3]; at 50.0 µM 96.6% | [4]; [7] 99% | [4]; [8] 96% | [4]; at 50.0 µM 79.5% | [5]; [7] 98% | [5]; [8] 97% | [5]; at 50.0 µM 88.8% | [6]; [7] 99% | [6]; [8] 97% | [6]; at 50.0 µM 98.3%

CCCCN(CCCC)CC(O)Cc1cc2ccccc2c2ccccc12 (centres undefined)
inactive: [1]; [7] 0% | [1]; [8] 65% | [2]; [7] 1% | [2]; [8] 44% | [2]; at 50.0 µM 48.6% | [3]; [7] -4% | [4]; [7] -7% | [4]; [8] 42% | [4]; at 50.0 µM 62.6% | [5]; [7] 0% | [5]; [8] 47% | [6]; [7] 18%
active: [1]; at 50.0 µM 90.7% | [3]; [8] 92% | [3]; at 50.0 µM 99.1% | [5]; at 50.0 µM 94.4% | [6]; [8] 91% | [6]; at 50.0 µM 98.4%

O=C(SC(O)c1ccc(Cl)cc1)c1ccccc1 (centres undefined)
inactive: [1]; [7] -7% | [1]; [8] 58% | [2]; [7] -7% | [2]; [8] 57% | [3]; [7] -3% | [3]; [8] 68% | [4]; [7] -4% | [4]; [8] 58% | [4]; at 50.0 µM 22.9% | [5]; [7] -5% | [5]; [8] 57% | [5]; at 50.0 µM 64.9% | [6]; [7] -8% | [6]; [8] 60%
active: [1]; at 50.0 µM 79.8% | [2]; at 50.0 µM 74.5% | [3]; at 50.0 µM 85.3% | [6]; at 50.0 µM 81.8%

CCOC(=O)c1ccc(-n2c(C)nc3ccc(Br)cc3c2=O)cc1
inactive: [1]; [7] -4% | [1]; [8] -6% | [1]; at 50.0 µM 53% | [2]; [7] -1% | [2]; [8] -7% | [2]; at 50.0 µM 61.6% | [3]; [7] -4% | [3]; [8] -7% | [3]; at 50.0 µM 40% | [4]; [7] 0% | [4]; [8] -6% | [4]; at 50.0 µM 64.5% | [5]; [7] 1% | [5]; [8] -1% | [6]; [7] -2% | [6]; [8] -6%
active: [5]; at 50.0 µM 77.6% | [6]; at 50.0 µM 74.8%

CCOC(=O)Nc1c(F)cc(F)cc1F
inactive: [1]; [7] 0% | [1]; [8] 0% | [1]; at 50.0 µM 8.65% | [2]; [7] -32% | [2]; [8] 1% | [2]; at 50.0 µM 5.6% | [3]; [7] 1% | [3]; [8] -1% | [3]; at 50.0 µM -7.55% | [4]; [7] -2% | [4]; [8] -4% | [4]; at 50.0 µM 45.2% | [5]; [7] -5% | [5]; [8] -2% | [5]; at 50.0 µM 4.25% | [6]; [7] 2% | [6]; [8] 0% | [6]; at 50.0 µM -0.05%

Cc1ccc(C2(c3ccc(F)cc3)OC(=O)c3ccccc32)c(O)c1 (centres undefined)
inactive: [1]; [7] 11% | [2]; [7] 13% | [3]; [7] -14% | [4]; [7] 3% | [5]; [7] 11% | [6]; [7] 27%
active: [1]; [8] 99% | [1]; at 50.0 µM 86.2% | [2]; [8] 99% | [2]; at 50.0 µM 88.7% | [3]; [8] 99% | [3]; at 50.0 µM 97% | [4]; [8] 99% | [4]; at 50.0 µM 93.8% | [5]; [8] 99% | [5]; at 50.0 µM 98.8% | [6]; [8] 99% | [6]; at 50.0 µM 96.3%

CCOC(=O)c1c(C)c2c(n1C)CCc1sc(N)nc1-2
active: [1]; at 50.0 µM 96% | [2]; at 50.0 µM 96.8% | [3]; at 50.0 µM 98.3% | [5]; [8] 80% | [5]; at 50.0 µM 96.7% | [6]; at 50.0 µM 90.2%
inactive: [1]; [7] 14% | [1]; [8] 66% | [2]; [7] 7% | [2]; [8] 58% | [3]; [7] 5% | [3]; [8] 65% | [4]; [7] -1% | [4]; [8] 26% | [4]; at 50.0 µM 43.3% | [5]; [7] 2% | [6]; [7] -1% | [6]; [8] 58%

CCCCCCCCCCCCNC(=O)C[n+]1ccc(C(N)=O)cc1
active: [1]; [8] 72% | [3]; [8] 77% | [3]; at 50.0 µM 74.2% | [4]; [8] 86% | [6]; [8] 92%
inactive: [1]; [7] -34% | [1]; at 50.0 µM 61.2% | [2]; [7] -6% | [2]; [8] 61% | [2]; at 50.0 µM 49% | [3]; [7] 1% | [4]; [7] -6% | [4]; at 50.0 µM 24.6% | [6]; [7] 0% | [6]; at 50.0 µM 41.8%

CC(Cl)C(=O)Nc1cc2ccccc2oc1=O (centres undefined)
inactive: [1]; [7] -7% | [1]; [8] 9% | [1]; at 50.0 µM 10.7% | [2]; [7] -3% | [2]; [8] 7% | [2]; at 50.0 µM 6.15% | [3]; [7] 6% | [3]; [8] 4% | [3]; at 50.0 µM 9.2% | [4]; [7] 10% | [4]; [8] -1% | [4]; at 50.0 µM 0.35% | [5]; [7] -5% | [5]; [8] -2% | [5]; at 50.0 µM 2.45% | [6]; [7] -21% | [6]; [8] -3% | [6]; at 50.0 µM -11.2%
